Screens deposited in PubChem by several laboratories.
This is a sample that favours compounds with a hit; in the whole collection about 27% have one here.
CYP2C9 activ – activators of human CYP2C9; 1.4% of 96,000 active; activation factor at 5 µM; AID 1024; recombinant CYP2C9, luciferin-H conversion, luminescence; active compounds read high; factor 1 = untreated enzyme, 0 = blocked;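 active = activation factor of 2 or more for CYP2C9 at a 5 µM dose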;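 also: 0 = sulfaphenazole-blocked wells and 1 = vehicle-only wells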
CYP2C19 activ – activators of human cytochrome P450 2C19; P33261; recombinant CYP2C19, luciferin-H EGE luminescence; active compounds read high; 0 = fully inhibited enzyme, 1 = untreated enzyme; activation factor at 5 µM; 96,000 tested, under 10 active;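 active = activation factor of at least 2 at 5 µM in the primary screen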;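 also: 0 = wells with 2.5 mM tranylcypromine and 1 = vehicle-only wells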
CYP2C9 inhib – blocks human cytochrome P450 2C9; 20% of 96,000 active; CYP2C9 Supersomes, luciferin-H conversion, luminescence; inhibition, % at 5 µM; P11712; AID 777;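 active = blocking of liver enzyme CYP2C9 beyond about 50% at 5 µM, limit read from the data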
CYP2C19 inhib – inhibitors of human CYP2C19; P33261; CYP2C19 Supersomes, luciferin-H EGE luminescence, 30 min; 21% of 96,000 active; inhibition, % at 5 µM;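 active = CYP2C19 inhibition above a set limit at 5 µM in the primary screen, cut at about 50% in these data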;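 also: plate controls were negative control wells for no effect and 2.5 mM tranylcypromine positive control for full effect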
Cav3 T inh – inhibitors of human Cav3.2 T-type calcium channel; Cav3.2-expressing cells, Fluo-4 calcium fluorescence FDSS; active compounds read low; 4% of 100,000 active; O95180; B-score at 10 µM;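 active = single-dose well whose peak fluorescence ratio is a statistical outlier from its plate by either plate-standardised score or position-corrected B-score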
Target sequence (O95180 whole entry, looked up): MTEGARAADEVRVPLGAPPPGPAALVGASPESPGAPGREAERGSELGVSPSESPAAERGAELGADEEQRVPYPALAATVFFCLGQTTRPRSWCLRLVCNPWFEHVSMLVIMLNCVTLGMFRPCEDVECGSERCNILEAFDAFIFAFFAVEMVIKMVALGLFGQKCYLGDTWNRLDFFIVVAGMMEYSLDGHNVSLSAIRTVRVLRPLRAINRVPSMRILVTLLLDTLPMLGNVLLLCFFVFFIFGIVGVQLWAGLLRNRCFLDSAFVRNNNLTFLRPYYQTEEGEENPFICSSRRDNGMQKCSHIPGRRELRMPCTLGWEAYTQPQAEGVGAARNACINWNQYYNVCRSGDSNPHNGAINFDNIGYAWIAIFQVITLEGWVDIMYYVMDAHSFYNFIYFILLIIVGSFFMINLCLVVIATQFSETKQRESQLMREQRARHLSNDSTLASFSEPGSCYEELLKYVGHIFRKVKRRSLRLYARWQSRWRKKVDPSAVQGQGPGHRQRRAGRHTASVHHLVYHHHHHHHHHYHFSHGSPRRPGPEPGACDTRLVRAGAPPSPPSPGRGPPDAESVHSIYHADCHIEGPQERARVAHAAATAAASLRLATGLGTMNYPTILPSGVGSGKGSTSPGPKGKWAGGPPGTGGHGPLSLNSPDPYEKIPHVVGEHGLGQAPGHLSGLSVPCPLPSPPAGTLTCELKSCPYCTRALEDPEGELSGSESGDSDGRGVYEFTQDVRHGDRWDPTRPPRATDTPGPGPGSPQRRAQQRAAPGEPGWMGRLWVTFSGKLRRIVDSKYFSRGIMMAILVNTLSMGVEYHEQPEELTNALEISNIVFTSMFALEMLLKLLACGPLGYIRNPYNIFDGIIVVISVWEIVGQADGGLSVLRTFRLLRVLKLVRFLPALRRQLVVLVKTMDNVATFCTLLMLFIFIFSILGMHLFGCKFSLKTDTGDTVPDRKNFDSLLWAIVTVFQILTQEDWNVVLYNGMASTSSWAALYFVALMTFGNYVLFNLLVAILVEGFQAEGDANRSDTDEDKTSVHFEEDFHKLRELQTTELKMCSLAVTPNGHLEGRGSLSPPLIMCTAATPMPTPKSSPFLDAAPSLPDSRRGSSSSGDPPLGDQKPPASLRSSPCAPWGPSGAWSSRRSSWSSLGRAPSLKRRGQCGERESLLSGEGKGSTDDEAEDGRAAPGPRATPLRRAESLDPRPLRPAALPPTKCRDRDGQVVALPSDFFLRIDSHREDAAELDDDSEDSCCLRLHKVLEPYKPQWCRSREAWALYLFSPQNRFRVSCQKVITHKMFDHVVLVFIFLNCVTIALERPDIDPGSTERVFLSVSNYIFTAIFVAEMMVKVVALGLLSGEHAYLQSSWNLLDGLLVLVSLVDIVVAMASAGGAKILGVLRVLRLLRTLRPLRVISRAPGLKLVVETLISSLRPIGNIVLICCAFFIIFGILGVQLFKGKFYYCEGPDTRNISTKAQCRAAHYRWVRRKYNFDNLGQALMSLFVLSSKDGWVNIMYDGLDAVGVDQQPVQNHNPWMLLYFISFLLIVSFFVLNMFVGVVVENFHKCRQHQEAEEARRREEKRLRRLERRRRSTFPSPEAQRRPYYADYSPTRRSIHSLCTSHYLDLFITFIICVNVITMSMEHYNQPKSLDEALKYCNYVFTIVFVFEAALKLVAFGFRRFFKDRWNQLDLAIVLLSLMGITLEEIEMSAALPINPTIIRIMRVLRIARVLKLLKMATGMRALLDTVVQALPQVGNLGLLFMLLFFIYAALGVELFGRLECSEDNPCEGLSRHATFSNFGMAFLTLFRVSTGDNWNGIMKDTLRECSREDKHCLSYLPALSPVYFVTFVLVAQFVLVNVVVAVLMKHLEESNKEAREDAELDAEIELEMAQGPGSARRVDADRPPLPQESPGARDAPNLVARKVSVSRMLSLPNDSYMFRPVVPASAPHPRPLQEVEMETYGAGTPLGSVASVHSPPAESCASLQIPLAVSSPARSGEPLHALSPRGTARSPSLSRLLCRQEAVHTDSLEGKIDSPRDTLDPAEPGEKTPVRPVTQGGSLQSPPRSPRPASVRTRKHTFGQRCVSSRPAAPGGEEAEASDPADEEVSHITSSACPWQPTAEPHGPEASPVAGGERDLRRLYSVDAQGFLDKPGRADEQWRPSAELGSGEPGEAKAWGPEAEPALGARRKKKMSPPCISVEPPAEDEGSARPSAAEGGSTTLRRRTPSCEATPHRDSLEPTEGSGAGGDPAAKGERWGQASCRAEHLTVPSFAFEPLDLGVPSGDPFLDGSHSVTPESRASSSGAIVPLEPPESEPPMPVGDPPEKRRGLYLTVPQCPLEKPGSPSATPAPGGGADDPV
* hit, by the source's call; / = no result shown.

SMILES	CYP2C9 activ	CYP2C19 activ	CYP2C9 inhib	CYP2C19 inhib	Cav3 T inh
O=C(CCSc1ccccc1)Nc1ncccn1	1	0.9	1.6	5.8	0.66
CCOC(=O)N1CCC(n2c(=S)[nH]c3ccccc3c2=O)CC1	0.2	0.9	81.1*	13.9	/
COc1ccc(C(=O)Nc2cc(OC)cc(OC)c2)cc1	1.1	0.1	-9.7	86.2*	0.336
COc1ccc(-c2nsc(SCC(=O)Nc3cc(C)on3)n2)cc1	0.5	0.6	54.0*	42.3	-0.302
CC(=O)c1ccc(NC(=O)CSc2nnc(-c3ccoc3C)n2Cc2ccccc2)cc1	0.7	0.8	34.0	20.9	-2.4
COCC(N)(c1ccccc1)c1nc2ccccc2n1C (centres undefined)	1	0.5	1.8	52.0*	0.752
Cn1c(=O)c2[nH]c(CCCC(=O)O)nc2n(Cc2ccccc2)c1=S	/	/	/	/	0.561
CC(NC(=O)Cn1cc(C(=O)C2CC2)c2ccccc21)c1ccccc1 (centres undefined)	0.7	0.4	30.0	59.2*	-0.492
CC(C)CCC(C)N=Cc1c(O)n(Cc2ccccc2)c(=O)c2ccccc12 (centres undefined)	0.1	1	86.4*	-4.1	-2.68
COCCCNC(=O)c1sc2ncnc(N3CCc4ccccc4C3)c2c1C	/	/	/	/	-1.25
Cc1nc2sc(C(c3ccco3)N3CCC(C)CC3)c(O)n2n1 (centres undefined)	/	/	/	/	0.354
CS(=O)(=O)N1N=C(c2ccc3nccnc3c2)CC1c1ccccc1 (centres undefined)	0.6	0.7	42.0	27.2	-2.97
CC(C)C(OC(=O)c1ccco1)C(=O)NCc1cccs1 (centres undefined)	0.6	0.3	35.4	68.8*	0.182
O=c1cc(C(F)(F)C(F)F)oc2ccccc12	0.9	1.2	11.2	-19.1	0.965
O=C(COC(=O)c1ccc(S(=O)(=O)NCc2ccco2)cc1)NC1CCCCC1	0.7	1	31.4	3.2	0.142
Cc1ccc(SCc2cc(=O)[nH]c(N3CCOCC3)n2)cc1	1.1	0.9	-8.5	7.9	0.527
Cc1cc(C)cc(N2CCCC2=O)c1	/	/	/	/	0.197
CC(C)(C)NC(=O)CSc1nnc(-c2ccccn2)n1-c1ccccc1	1	0.5	0.7	53.3*	0.103
C=CCn1c(SCC(=O)N2CCc3ccccc3C2)nc2ccccc2c1=O	0.1	0.3	94.7*	74.0*	-2.3
COc1cc(N/C(=N/S(=O)(=O)c2ccccc2)c2ccccc2)ncn1	0.9	1.1	8.2	-6.8	1.9
COC(=O)c1ccc(CSc2nc3c(cnn3-c3ccc(C)cc3)c(=O)[nH]2)o1	/	/	/	/	0.0237
CC1(C)C(N(O)C(=O)Nc2ccc(Cl)cc2)N(c2ccc(Cl)cc2)C(=O)N1CC(=O)NN (centres undefined)	0.6	0.6	40.6	35.2	-1.8
O=C1c2ccccc2C(=O)N1OCc1ccc(Cl)cc1	1.1	0.4	-12.6	63.9*	0.387
O=C(Nc1cccc(-c2csc(Nc3cccc(C(F)(F)F)c3)n2)c1)c1cc([N+](=O)[O-])cc(C(F)(F)F)c1	/	/	/	/	-0.0503
Cc1cc(NC(=O)CSc2nc3ccccc3c(=O)n2C(C)c2ccccc2)no1 (centres undefined)	0.9	0.2	14.3	82.4*	-1.55
SMILES	CYP2C9 activ	CYP2C19 activ	CYP2C9 inhib	CYP2C19 inhib	Cav3 T inh
Cc1cc(C)n(-c2nc(NCc3cccnc3)c3c4c(sc3n2)COC(C)(C)C4)n1	0.4	0.6	58.8*	39.4	0.0198
CCCCn1c(-c2cccs2)nc2nc3ccccc3nc21	0.6	0.7	44.4	27.7	-0.244
CC(=O)C1=C(C)OC(N)=C(C#N)C1c1cc2cc(C)c(C)cc2nc1Cl (centres undefined)	0.8	0.1	25.0	86.6*	/
Cc1ccc2cccc(Oc3cnccn3)c2n1	1.1	1	-5.1	-2.3	0.409
Cn1cnnc1SCC(=O)Nc1ccc2nc(SCc3ccccc3F)sc2c1	0.4	0.5	60.0*	47.0	0.118
Clc1cccc(-c2nc(NCc3cccnc3)c3ccccc3n2)c1	0.6	1	36.7	3.6	-0.833
CCOC(=O)Nc1ccc(S(=O)(=O)Nc2nccc(C)n2)cc1	0.8	1.1	24.1	-9.2	0.282
Cc1cc(C)c(C(=O)CSc2nnc(-c3ccccc3Br)o2)cc1C	1.2	0.7	-24.3	27.8	-1.1
Cc1cccc(NCN2C(=O)c3ccccc3C2=O)c1	0.9	1	11.8	1.6	0.715
O=C(CSc1nnc(-c2ccccn2)n1Cc1ccccc1)NC1CCCC1	0.7	0.6	33.4	38.5	-0.314
O=C(O)c1ccc(NC(=S)NC(NC(=O)c2ccco2)C(Cl)(Cl)Cl)cc1 (centres undefined)	1.1	1	-6.9	-1.3	-4.05*
COc1ccc(OC)c(NC(=O)CSCC(=O)O)c1	1	0.9	-4.5	10.2	-0.188
OCCSc1nc(-c2cccnc2)nc2ccccc12	0.1	0.4	89.6*	62.7*	0.174
COC(=O)C1CC(=O)N(CCc2c[nH]c3ccccc23)C1 (centres undefined)	0.7	0	34.1	96.7*	-0.268
COc1ccc(CNC(=O)c2noc3c2CCCC3)cc1	0.8	0.8	19.3	17.5	-5.45*
Cc1nn(C)cc1/C=N/NC(=O)c1ccc2c(c1)OCO2	0.9	1	6.8	4.2	-0.202
Cc1ccc(Cn2ccc(NC(=O)c3cc(C)on3)n2)cc1	0.4	0.3	62.0*	70.1*	0.659
CCOc1cccc2c1OC1(C)CC2NC(=O)N1c1ccc(OC)cc1 (centres undefined)	0.9	1	8.8	3.6	0.192
FC(F)(F)c1ccc(Oc2ccc3c(C(F)(F)F)cc(C(F)(F)F)nc3n2)cc1	1	1	2.4	-3.7	-0.513
CCN1CCN(S(=O)(=O)c2ccc(Cl)c(C(=O)Nc3nnc(CC(C)C)s3)c2)CC1	0.8	0.9	21.7	5.5	0.856
O=C(Nc1cc(Cl)ccc1O)c1snnc1-c1ccccc1	0.2	0.5	83.4*	51.9*	-0.186
N#Cc1cnn(-c2nc3sc4c(c3c(=O)[nH]2)CCCC4)c1N	0.9	1	10.4	3.0	/
Cc1ccc(C)c(S(=O)(=O)N2CCN(CC(=O)Nc3cc(C)on3)CC2)c1	2.3*	0.9	-127.3	12.3	-0.293
O=C(Nc1ccn(Cc2ccccc2F)n1)c1ccc(COc2cc(Cl)ccc2Cl)o1	0.1	0.4	90.9*	60.6*	-4.91*
COc1ccc(Cn2nnc3c(=O)[nH]c(C(=O)NCCc4ccc(F)cc4)nc32)cc1OC	0.3	1	74.5*	-1.3	0.79
SMILES	CYP2C9 activ	CYP2C19 activ	CYP2C9 inhib	CYP2C19 inhib	Cav3 T inh
CCOC(=O)C1CCCN(C(=O)Cn2nc(CC)n3c(cc4sccc43)c2=O)C1 (centres undefined)	0.6	0.2	44.9	83.8*	1.96
Cc1ccc(S(=O)(=O)N2CCN(C(=O)c3cc4c(C)nn(-c5ccccc5C)c4s3)CC2)cc1	0.4	0.6	63.1*	42.4	-1.28
O=C(Nc1ccccc1C(=O)N1CCN(c2ccccc2)CC1)c1ccco1	0.4	0.4	56.9*	62.1*	1.1
O=C(c1ccccc1)N1CCN(C(=O)C23CC4CC(CC(C4)C2)C3)CC1	1	0.7	2.0	34.1	0.838
COC(=O)CC1=C(C(=O)OC)C(c2cc(OC)c(OC)cc2OC)C(C#N)=C(N)O1 (centres undefined)	0.5	0.7	48.6	34.0	0.89
CCOc1ccccc1-c1nc(-c2ccc(NC(=O)Cc3ccc(OC)cc3)cc2)no1	1.9	0.4	-90.3	55.8*	0.741
